# Most compounds without a hit are left out; they make up all but 0.31% or so of the library.
# TRPV1 potentiator – enhances activation of the human vanilloid receptor TRPV1; 0.02% of 320,000 active; Q8NER1; potentiation, % at 8.33 µM; TRPV1-expressing cells, Fluo-8 calcium influx, capsaicin EC20 potentiation; in the data active means potentiation above about 80%; inconclusive means between about 30% and that limit
#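 Cells expressing TRPV1 were dye-loaded with Fluo-8 and read kinetically: 10 s baseline, 3 min after compound (agonist portion), then 2 min after EC20 capsaicin (allosteric enhancer portion). Calcium-bound dye fluorescence at 480/520 nm.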
# TRPML1 inh – inhibitors of human TRPML1 channel. Q9GZU1. TRPML1-inducible cells, Ca2+ dye fluorescence, FDSS; stronger effect = lower value; inhibition of EC80 agonist-evoked calcium signal. activity change, negative = inhibition, % (test concentration not listed). 0.02% of 390,000 active; in the data active means activity change below about -50%; inconclusive means between about -30% and that limit;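 further: stimulus is agonist 54-4 at its EC80 concentration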
# Target sequence (Q9GZU1 whole entry, looked up): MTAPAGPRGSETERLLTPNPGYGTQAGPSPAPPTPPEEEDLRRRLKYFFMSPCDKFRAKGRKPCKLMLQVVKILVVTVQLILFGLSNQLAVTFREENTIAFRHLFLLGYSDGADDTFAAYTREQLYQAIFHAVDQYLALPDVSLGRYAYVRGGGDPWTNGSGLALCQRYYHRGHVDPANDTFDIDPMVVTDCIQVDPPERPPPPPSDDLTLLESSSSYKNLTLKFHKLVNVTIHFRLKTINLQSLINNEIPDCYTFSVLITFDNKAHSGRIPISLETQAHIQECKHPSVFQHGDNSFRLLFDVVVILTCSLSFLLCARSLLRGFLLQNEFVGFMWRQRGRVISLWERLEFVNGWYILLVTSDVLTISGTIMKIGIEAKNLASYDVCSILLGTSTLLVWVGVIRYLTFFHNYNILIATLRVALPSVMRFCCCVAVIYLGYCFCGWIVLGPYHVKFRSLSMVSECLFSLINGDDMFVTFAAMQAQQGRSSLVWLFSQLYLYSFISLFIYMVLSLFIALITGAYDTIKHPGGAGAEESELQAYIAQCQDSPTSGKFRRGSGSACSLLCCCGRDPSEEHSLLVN
#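 Tet-induced TRPML1-DL cells loaded with Ca8 no-wash calcium dye were read kinetically on FDSS. Compound addition was followed by EC80 agonist 54-4 (4 uM final); inhibition was read over 110 s.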
# TRPML1 ag – human mucolipin-1 channel agonism; TRPML1-expressing cells, Ca2+ dye fluorescence, FDSS; activation, % (test concentration not listed); 0.12% of 410,000 active; in the data active means activation above about 50%; inconclusive means mostly about 30% to 49%
#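 Tetracycline-induced TRPML1-DL cells are seeded and incubated overnight before loading with a no-wash Ca2+ dye and quencher. Agonist activity is taken from the 110 s fluorescence read following compound pin-transfer on an FDSS, before EC80 54-4 challenge.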
# TRPV1 agonist – human TRPV1 agonism; AID 540275; TRPV1-expressing cells, Fluo-8 calcium influx, agonist mode; 0.19% of 320,000 active; activation, % at 8.33 µM; Q8NER1; in the data active means activation above about 80%; inconclusive means between about 30% and that limit
#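 Cells expressing TRPV1 were dye-loaded with Fluo-8 and read kinetically: 10 s baseline, 3 min after compound (agonist portion), then 2 min after EC20 capsaicin (allosteric enhancer portion). Calcium-bound dye fluorescence at 480/520 nm.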
# Numbers stand for hits; . = inactive; ? = inconclusive; / = no result given.
SMILES,TRPV1 potentiator,TRPML1 inh,TRPML1 ag,TRPV1 agonist
O=C(Cc1ccc2ccccc2c1)NO,/,/,.,/
Cc1cccn2c(=O)c(C(=O)N3CCN(c4ccccc4F)CC3)cnc12,/,.,.,/
CS(=O)(=O)N1CCc2cc(C(=O)Nc3ccc(Cl)cc3)ccc21,.,.,.,84
COc1cccc(Nc2nc(C)nc3c2oc2ccccc23)c1,.,.,.,80.2
Cc1ccc(S(=O)(=O)N2C[C@@H]3[C@H]4CC[C@H](C4)[C@@H]3[C@@H](C)[C@@H]2C2CCCCC2=O)cc1 (some centres undefined),/,.,92,/
FC(F)Sc1ccc(Nc2ncnc3nc[nH]c23)cc1,.,.,.,83
Cc1nc2c(OCc3cccc(Cl)c3)cccn2c1N(C)Cc1cccs1,/,/,.,/
Cc1cccc(N2CCN(C(=O)NC3CCCCC3)CC2C)c1 (centres undefined),.,.,.,93
C/C(=N\NC(=S)NC(C)C)c1ccccc1,.,/,/,.
Cc1ccccc1C(=O)Nc1nnc(-c2ccc(C(C)(C)C)cc2)s1,83,.,.,.
CC(C)n1ncc2c(C(=O)Nc3ccc(S(N)(=O)=O)cc3)cc(C3CC3)nc21,.,.,.,81
Fc1ccc(-c2nnc(CN3CCN(c4ccccn4)CC3)o2)cc1,/,.,.,/
Cc1ccc(C2/C(=C(\O)c3c(C)nc4ccccn34)C(=O)C(=O)N2CCN(C)C)o1 (centres undefined),.,-55.9,.,.
CCOCCCn1c(=S)[nH]c2cc(C(=O)NCCCN(CC)CC)ccc2c1=O,105,.,.,.
C[N+]1(CC(=O)c2ccc3c(c2)CCCC3)CCOCC1,/,/,.,/
COc1ccc2c(c1)CC(C(=O)Nc1cc(OC)c(OC)c(OC)c1)CO2 (centres undefined),/,.,.,/
CCC(C)NC(=O)C1=CCN(S(=O)(=O)c2ccc(C)cc2)CC1 (centres undefined),.,-54,.,.
CCOC(=O)/C(=C\C=C1/Sc2cc(OCC)c(OCC)cc2N1CC)C(C)=O,.,.,89,?
C/C(=N/NC(=O)c1ccncc1)c1ccc(NC(=O)c2ccc(Cl)cc2Cl)cc1,.,.,.,.
CC(C)(C)OC(=O)N1C2C=CC1C1=COCCN1C2=O (centres undefined),/,.,.,/
N#C/C(=C/c1ccc(N2CCCCC2)o1)C(=O)Nc1ccc2ccccc2c1,.,.,51,?
Cc1cccc(C(=O)NCC(=O)OCc2cc(=O)n3nc(CC(C)C)sc3n2)c1,/,.,.,/
COc1ccc(NS(=O)(=O)c2cc(NC(=O)c3cnc(C)cn3)ccc2N2CCCCC2)cc1,.,.,.,90
Cc1cc(C)cc(N2Cc3ccccc3C2)c1,.,.,.,.
Cc1ccc2c(c1)c1c3n2CCN(C(=O)c2ccc(C(F)(F)F)cc2)C3CCC1 (centres undefined),/,.,56,/
SMILES,TRPV1 potentiator,TRPML1 inh,TRPML1 ag,TRPV1 agonist
CCC(C)c1ccc(NC(=O)COC(=O)CCNC(=O)c2ccco2)cc1 (centres undefined),.,.,.,.
CN(C)c1ccc(C(=O)/C=C/c2cccnc2)cc1,.,/,/,.
Cc1ccc(C2Nc3cc(C)c(C)cc3-n3c(-c4ccccc4)c4c(=O)n(C)c(=O)n(C)c4c32)o1 (centres undefined),/,.,.,/
NC1(c2ccc(-c3nc4ccn5c(=O)[nH]nc5c4cc3-c3ccccc3)cc2)CCC1,/,/,.,/
COc1cc2c(C(=O)N3CCOCC3)c(CSc3ccccc3)n(C)c2cc1Br,102,.,.,?
CC(=O)N1CCCc2cc(S(=O)(=O)N3CCC(C(=O)NCc4ccccc4Cl)CC3)ccc21,/,.,.,/
c1ccc2c(c1)oc1c(Nc3ccc4c(c3)OCCO4)ncnc12,.,.,.,83
CC(C)(C)n1ncc2c(=O)n(Cc3cc(F)c(F)cc3Cl)cnc21,/,.,.,/
CN(C)c1ccc(/C=C/c2ccnc3c(Cl)cccc23)cc1,/,/,54,/
COC(=O)c1cccc(NC(=O)Nc2ccc(Cl)c(Cl)c2)c1,.,.,.,.
COc1cccc(CNC(=O)C2CCN(c3nc4ccc(Cl)cc4[nH]3)CC2)c1,/,.,.,/
Cc1ccc(NC(=O)CN(C)C(=O)c2cc3c(s2)CCCCC3)cc1,.,.,.,.
CSc1ccc(/C=C2\C=Cc3cc([N+](=O)[O-])ccc32)cc1,/,/,.,/
CCCCNC(=S)N1CCN(C(c2ccccc2)c2ccccc2)CC1,.,.,.,81
COc1cccc(NC(=O)NCCc2ccc(Cl)cc2)c1,.,.,.,?
COc1cc(/C=C/C(=O)c2ccc3c(c2)OCO3)cc(Cl)c1O,.,.,56,?
CCCc1nn2c(=O)cc(COC(=O)c3cccc(NC(=O)CCc4ccccc4)c3)nc2s1,/,-62,.,/
CN(C)c1ccc(/C=C/c2ccc3cc(N(C)C)ccc3n2)cc1,/,/,.,/
CCOc1ccccc1CNc1nc2ccccc2n1C,84,.,.,.
Cc1cccc(C(=O)Nc2nnc(-c3ccc(C(C)(C)C)cc3)s2)c1,.,.,.,.
Fc1ccc(CNC(=S)NCc2ccccc2)cc1,.,.,.,84.2
COc1cc2c(c(OC)c1)C(c1cccc(F)c1F)CC(=O)N2 (centres undefined),/,.,57,/
COc1cc(N2Cc3ccccc3C2)ccc1C=O,93.7,.,.,.
O=C1c2cccc3c(N4CCCCC4)ccc(c23)C(=O)N1c1ccccc1O,.,.,58,?
CCCCOc1ccc(C(=O)Nc2cccc(-n3cnnn3)c2)cc1OC,.,.,.,89
SMILES,TRPV1 potentiator,TRPML1 inh,TRPML1 ag,TRPV1 agonist
Nc1ccc2nc(CCc3ccccc3)[nH]c2c1,.,.,.,.
COCCCCOc1cc2nc(N3CCCN(C)CC3)nc(NC3CCN(C)CC3)c2cc1OC,/,/,.,/
C/C(CC(=O)Nc1cc(C)ccn1)=N\NC(=O)c1ccc(C)cc1,.,.,.,.
CCOC(=O)C1CCN(c2ncnc3c2c(-c2ccccc2)cn3-c2ccccc2)CC1,.,.,75,.
COc1ccc(NS(=O)(=O)c2cc(NC(=O)c3cnc(C)cn3)ccc2N2CCCC2)cc1,.,.,.,?
COc1cc2c(NC3CCN(C)CC3)nc(N3CCCN(C)CC3)nc2cc1OCC1CCCCN1 (centres undefined),/,/,.,/
Cc1cccc(-n2nc(C)c(C(=O)N3CCN(c4ccccc4)CC3)c2-n2cccc2)c1,/,.,71,/
COc1ccc(CCNC(=O)COc2ccc(S(=O)(=O)NC(C)C)cc2Cl)cc1OC,.,-61,.,.
O=C(O)c1sc2cccc(Cl)c2c1Cl,.,.,.,83
COc1ccc(CCNC(=S)NCc2ccc(Cl)c(Cl)c2)cc1OC,.,.,.,81
CCN(CC)c1ccc(/C=C/c2ccnc3ccccc23)cc1,/,/,54,/
CN(C)c1ccc(N=Nc2ccc(/C=C/c3ccnc4ccccc34)cc2)cc1,/,/,124,/
COc1cc(/C=C2/SC(=S)N(Cc3ccccc3)C2=O)ccc1OCC(=O)O,.,.,.,.
CC(C)CC(c1nnnn1C(C)C)N1CCN(c2cccc(Cl)c2)CC1 (centres undefined),.,.,84,.
CCOc1ccc(NC(=O)C(Cc2ccccc2)N2C(=O)c3cccc4cccc(c34)C2=O)cc1 (centres undefined),.,.,61.3,.
CC(C)(C)c1ccc(C(=O)Nc2cccc(-n3cnnn3)c2)cc1,.,.,.,80
